# Data: PubChem BioAssay (Tox21)
# Results filed as inconclusive are left out. The source made the active and inactive calls. Calls follow the shape of the dose curve; as a rule, active = well fitted cell-killing curve with a large enough effect in the repeat runs; inconclusive = weak or mixed curves, or effect the other way; inactive = flat fitted curve, though single readings scatter.
# Assay: qHTS assay to identify small molecule agonists of the TGF-beta/Smad signaling pathway - cell viability counter screen (AID 1346829); also: top concentration of the series differs between compounds; nearly all actives have a fitted effect of over 45% in size
# Details: SBE-bla HEK293T viability, CellTiter-Glo luminescence, 5 h; series mostly up to 76.8 µM; activity change, negative = cytotoxicity: at the top concentration
# From the text: National Center for Advancing Translational Sciences [NCATS]
# NIH Chemical Genomics Center [NCGC]
# U.S. Environmental Protection Agency [EPA]
# National Institutes of Environmental Health Sciences [NIEHS]
# National Toxicology Program [NTP]
# U.S. Food and Drug Administration [FDA]
# Transforming growth factor beta (TGF-beta) superfamily consists of a large number of structurally related dimeric proteins that act as hormones or local mediators in regulating a wide range of biological functions. This superfamily includes TGF-betas themselves, the bone morphogenetic proteins (BMPs) and the activins. These ligands induce oligomerization of serine/threonine receptor kinases and phosphorylate the cytoplasmic signaling molecules of Smad protein family. CellSensor SBE-bla HEK 293T cell line (Life Technologies, Carlsbad, CA), responsive to TGF-beta was used to screen Tox21 10K compound library for identification of agonists/antagonists of the Smad signaling pathway. This cell line contains a beta-lactamase reporter gene under control of the Smad binding element (SBE) stably integrated into HEK 293T cells. Also cytotoxicity of the compounds was tested in parallel by measuring the cell viability using CellTiter-Glo assay system in the same wells.
# Tox21 Assay Protocol Summary:
# SBE-bla HEK 293T cells were dispensed at 4,000/well in 6 uL of assay medium into black wall/clear-bottom 1536-well plates using a Multidrop Combi (ThermoFisher Scientific, Waltham, MA) dispenser. After the assay plates were incubated at 37 C and 5% CO2 for an overnight, 23 nL of compounds dissolved in DMSO, positive controls or DMSO only was transferred to the assay plate by a Pintool station (Kalypsys, San Diego, CA). The assay plates were incubated at 37 C and 5% CO2 for 5 hr. One uL of LiveBLAzer B/G FRET substrate (Life Technologies) was added using a Flying Reagent Dispenser (FRD, Aurora Discovery, San Diego, CA) and the plates were incubated at room temperature for 2 hr. Fluorescence intensity (405 nm excitation, 460 nm and 530 nm emissions) was measured using an Envision plate reader (PerkinElmer, Shelton, CT). For cytotoxicity read, 4 uL of CellTiter-Glo reagent (Promega Corporation, Madison, WI) was added to each well of the assay plates using FRD. After 30min incubation at room temperature, the luminescence intensity was measured using ViewLux plate reader (PerkinElmer).
# % is scaled to controls: 0 for no effect and ±100 for the full control effect.
row,SMILES,"activity change, negative = cytotoxicity"
1,CC(C)N=C=NC(C)C,6.4% (inactive)
2,Cc1ccc(Nc2c(F)cccc2Cl)c(CC(=O)O)c1,6.75% [at 35.3 µM] (inactive)
3,CC1CCc2nccnc21 (stereo not given),3.6% (inactive)
4,CC1=CC[C@@H]2C[C@H]1C2(C)C,7.86% [at 15.8 µM] (inactive)
5,O=CNNC=O,2.32% (inactive)
6,O=C(/C=C/c1ccc([N+](=O)[O-])cc1)c1ccccc1,-1% (inactive)
7,CC(=O)OCC(=O)[C@@]1(OC(C)=O)[C@@H](C)C[C@H]2[C@@H]3C[C@H](F)C4=CC(=O)C=C[C@]4(C)[C@@]3(F)[C@@H](O)C[C@@]21C,0.948% [at 35.3 µM] (inactive)
8,CCCCCCCC/C=C\CCCCCCCC(=O)OCCO,-3.93% (inactive)
9,CNCc1ccc(NC(=O)c2c[nH]c3c2C(=O)CCC3)cc1,-0.608% (inactive)
10,Nc1nc2ccc(OC(F)(F)F)cc2s1,-4.35% [at 35.3 µM] (inactive)
11,CC(C)(C)NCC(O)COc1cccc2c1C[C@H](O)[C@H](O)C2 (stereo not given in full),7.81% [at 35.3 µM] (inactive)
12,O=c1[nH]c2cc(C(F)(F)F)c(N3CCOCC3)cc2n(CP(=O)(O)O)c1=O,7.02% [at 35.3 µM] (inactive)
13,BrC(Br)C(Br)Br,-10.8% (inactive)
14,c1ccc2sc(SSc3nc4ccccc4s3)nc2c1,25.5% [at 15.8 µM] (inactive)
15,CC(C)(C)C(O)/C=C/c1ccc2c(c1)OCO2 (stereo not given),-3.05% [at 35.3 µM] (inactive)
16,CC/C=C\C/C=C\C/C=C\CCCCCCCC(=O)OCC,8.19% (inactive)
17,COC(=O)c1sccc1S(N)(=O)=O,-2.9% (inactive)
18,CCCCOC(=O)CCCCC(=O)OCCCC,-3.99% (inactive)
19,COc1ccc(/C=C/C(=O)c2ccc(OC)cc2OC)cc1,2.49% [at 35.3 µM] (inactive)
20,CC(C)(O)CCc1ccccc1,1.33% (inactive)

row,SMILES,"activity change, negative = cytotoxicity"
1,COc1ccc(-c2cc(C(F)F)nn2-c2ccc(S(N)(=O)=O)cc2)cc1F,11.8% [at 35.3 µM] (inactive)
2,COC(=O)C1=C(C)NC(C)=C(C(=O)OC(C)(C)CN(C)CCC(c2ccccc2)c2ccccc2)C1c1cccc([N+](=O)[O-])c1 (stereo not given),-0.533% [at 35.3 µM] (inactive)
3,CC(C)N(C)C,2.53% (inactive)
4,CC(C)(O)c1coc(S(=O)(=O)NC(=O)Nc2c3c(cc4c2CCC4)CCC3)c1,7.25% (inactive)
5,Cc1ccc(Cl)cc1N,14.5% (inactive)
6,CCCCCCC(O)CCOC(C)=O (stereo not given),4.56% [at 200 µM] (inactive)
7,Nc1ccn([C@H]2CS[C@@H](CO)O2)c(=O)n1,-5.83% (inactive)
8,CCOCCC(=O)OCC,6.3% (inactive)
9,O=c1[nH][nH]c(=O)c2cc([N+](=O)[O-])ccc12,0.427% (inactive)
10,CC(=O)OC(C)C[N+](C)(C)C (stereo not given),-0.112% [at 35.3 µM] (inactive)
11,O=C(C(=O)c1ccco1)c1ccco1,0.306% (inactive)
12,Cc1ccc(N(CCO)CCO)cc1,-6.53% (inactive)
13,Cc1cn([C@H]2C[C@H](F)[C@@H](CO)O2)c(=O)[nH]c1=O,-15.9% [at 35.3 µM] (inactive)
14,O=C(Nc1ccc(C(=O)O)c(O)c1)c1ccccc1,-7.07% [at 35.3 µM] (inactive)
15,CCCCCCC(CO)CCCC (stereo not given),2.74% (inactive)
16,C=CC(=O)O,-1.13% [at 35.3 µM] (inactive)
17,CC(=O)c1ccc[nH]1,-1.05% (inactive)
18,CCOC(=O)N1CCC(Nc2ccc(Cl)cc2N)CC1,13% [at 35.3 µM] (inactive)
19,CC(C)OC(=O)c1ccccc1C(=O)OC(C)C,-16.3% (inactive)
20,CCCCCCCCCCCCCCN(C)C,4.77% [at 15.8 µM] (inactive)
